The panel holds about 79,000 compounds, 15% with a hit somewhere; the sample as a whole holds those more often. The source made the active and inactive calls. Rule as the data show it: active = growth inhibition above about 70%; inactive = the rest.
Columns and labels:
[1] = NCI Yeast Anticancer Drug Screen. Data for the rad50 strain (AID 155);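 also: 0% = growth of vehicle-only cultures of the same strain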; settings: S. cerevisiae rad50 strain growth inhibition; at 50.0 µM; hits give high values
How it was run: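 DNA repair mutant yeast, compound exposure, growth read-out; inhibition is taken relative to vehicle.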

[2] = NCI Yeast Anticancer Drug Screen. Data for the mec2-1 strain (AID 157); settings: S. cerevisiae mec2-1 strain, at 50.0 µM, hits give high values
How it was run: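 mec2-1 yeast strain, carrying an alteration in DNA damage repair or cell cycle control, was exposed to compounds; growth inhibition was measured relative to vehicle-treated controls.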

[3] = NCI Yeast Anticancer Drug Screen. Data for the sgs1 mgt1 strain (AID 161);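 also: 0% = growth of cultures given vehicle only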; settings: S. cerevisiae sgs1 mgt1 strain, at 50.0 µM, hits give high values
How it was run: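 Growth of a repair-deficient yeast mutant was monitored after compound treatment and expressed as inhibition relative to vehicle-treated cultures.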

[4] = NCI Yeast Anticancer Drug Screen. Data for the cln2 rad14 strain (AID 165);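 also: 0% = growth equal to vehicle treated cultures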; settings: S. cerevisiae cln2 rad14 strain, at 50.0 µM, hits give high values
How it was run: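 Yeast carrying cln2 and rad14 alterations (cell cycle control and DNA damage repair) were exposed to compounds. Growth inhibition was measured against vehicle-treated controls.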

[5] = NCI Yeast Anticancer Drug Screen. Data for the bub3 strain (AID 167); settings: S. cerevisiae bub3 mutant strain, at 50.0 µM, hits give high values
How it was run: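 In this screen, a yeast mutant lacking normal mitotic checkpoint function is challenged with compound. Relative growth versus vehicle gives the inhibition value.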

[6] = NCI Yeast Anticancer Drug Screen. Data for the mlh1 rad18 strain (AID 175); settings: S. cerevisiae mlh1 rad18 strain growth inhibition; at 50.0 µM; hits give high values
How it was run: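 Growth inhibition of the yeast strain was measured after compound exposure and expressed relative to vehicle-treated controls. The strain carries defined defects in DNA damage repair.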

Measured: growth inhibition

CCCCNC(=O)NCCCC
inactive: [1] 5.85% | [2] 3.6% | [3] -5.75% | [4] -4.5% | [5] -2.65% | [6] -0.15%

O=C(CNC(=O)C(CSC(c1ccccc1)(c1ccccc1)c1ccccc1)NC(=O)OCc1ccccc1)OCc1ccccc1[N+](=O)[O-] (stereo unspecified)
inactive: [1] 4.9% | [2] 8.85% | [3] -4.15% | [4] -7.95% | [5] -7.05% | [6] 20.1%

COC(=O)CCC(=O)CC(=O)C1=NS(=O)(=O)c2nc(S(N)(=O)=O)c(Cl)cc2N1
inactive: [1] -5.3% | [2] 6.7% | [3] -14.8% | [4] -24.6% | [5] -16.1% | [6] -1.35%

COC1=CC(=O)C(CC=C(C)C)=CC1=O
inactive: [1] 5.65% | [2] -9.9% | [3] -1.2% | [4] -62.4% | [5] -8.9% | [6] -3.2%

Cc1nc2ccc(I)cc2c(=O)n1-c1ccc(N=Cc2ccc(N(C)C)cc2)cc1
inactive: [1] 4.7% | [2] 9.1% | [3] 14.3% | [4] 4.95% | [5] -2.9% | [6] 10.9%

COc1ccc(NC(=O)Nc2ccc(-c3ccc(NC(=O)Nc4ccc(OC)cc4)c(C)c3)cc2C)cc1
inactive: [1] -30.1% | [2] -41.4% | [3] -8.5% | [4] -3.25% | [5] -24.1% | [6] -23.6%

c1ccc2c(c1)N=C(c1cccc3ccccc13)CC(c1cccc3ccccc13)S2 (stereo unspecified)
inactive: [1] -28% | [2] -20.9% | [3] -46.5% | [4] -3.25% | [5] -18.9% | [6] -37%

Cc1ccc(C(=O)NC(C)C)cc1N=NN(C)C
inactive: [1] -34.2% | [2] -42.1% | [3] -46.9% | [4] 9.7% | [5] -31.7% | [6] -32.2%

c1ccc2c(c1)CC1C3c4ccccc4C(c4ccccc43)C1C2 (stereo unspecified)
inactive: [1] -12.1% | [2] 3.1% | [3] -8.95% | [4] 8.35% | [5] -16.2% | [6] -25.1%

O=C(c1ccccc1)N(C(=O)c1ccccc1)c1cccc[n+]1[O-]
inactive: [1] 4.4% | [2] -2.25% | [3] -1.75% | [4] -12.2% | [5] -10.2% | [6] -4%

CC(=O)NNc1nc(C)c(C(=O)NNC(=O)C(=O)Nc2ccc(Cl)cc2)s1
inactive: [1] 27% | [2] -0.4% | [3] 16.5% | [4] -63.2% | [5] 20% | [6] 22.9%

O=C1OCC/C1=C\c1cccc2ccccc12
inactive: [1] 5.2% | [2] 2.4% | [3] -3.45% | [4] 12.5% | [5] -5% | [6] 6.35%

Nc1ccccc1C(=O)N/N=C/c1cccnc1
inactive: [1] 11.1% | [2] -21.3% | [3] 17.7% | [4] 9.45% | [5] 13.2% | [6] -16.6%

CC(=O)c1ccc(O)c(C=O)c1O
inactive: [1] 11.7% | [2] 9.3% | [3] 27.1% | [4] 2.65% | [5] -2.9% | [6] 31.9%

NNC(=O)c1ccc(-c2ccc[nH]2)[nH]1
inactive: [1] 10.7% | [2] 0.7% | [3] -20.9% | [4] -75.5% | [5] -14.4% | [6] 5%

CCCCCCCCCCCCCCCCCCn1cnc2ncnc(Cl)c21
inactive: [1] 6.95% | [2] 5.6% | [3] 8.15% | [4] 55.3% | [6] 32.7%
active: [5] 96.5%

C=Cc1ccc(OC2OC(CO)C(OC3OC(CO)C(O)C(O)C3O)C(O)C2O)cc1 (stereo unspecified)
inactive: [1] 14.7% | [2] -18.9% | [3] -1.1% | [4] -58.9% | [5] -0.35% | [6] -2.8%

CCC(C)NC(=O)c1ccc(Cl)cc1Cl (stereo unspecified)
inactive: [1] 15.8% | [2] -18.5% | [3] -12.7% | [4] -68.5% | [5] -28.9% | [6] -22.6%

CCOC(=O)CSCCC(=O)OC
inactive: [1] -1.3% | [2] 3.1% | [3] -0.8% | [4] -5.5% | [5] -0.05% | [6] 1.35%

O=[N+]([O-])C(C=C(n1nnc2ccccc21)n1nnc2ccccc21)=C(n1nnc2ccccc21)n1nnc2ccccc21
inactive: [1] -20.1% | [2] -2.75% | [3] 16.7% | [4] 4.2% | [5] -6.45% | [6] 5.35%

C/C(=N\NC(=S)N1CCN(c2ccccn2)CC1)c1cccc2cccnc12
inactive: [1] 13.4% | [2] -21.1% | [3] -18.9% | [4] 2.4% | [5] 1.4% | [6] -0.25%

CCCCN(C(C)=O)c1ccccc1
inactive: [1] -8.8% | [2] 9.45% | [3] 4.2% | [4] -6.15% | [5] -9.4% | [6] 1.1%

CC(=O)C1=C(C)N2C(=NC3=C(CCc4ccccc43)C2c2ccc(F)cc2)S1 (stereo unspecified)
inactive: [1] -5.6% | [2] -23.9% | [3] -15.4% | [4] 11.3% | [5] -21.8% | [6] -9.8%

CC(=O)OC1CCC2(C)C(=CCC3C2CCC2(C)C(C(C)C(=O)O)CCC32)C1 (stereo unspecified)
inactive: [1] 15.7% | [2] -32.8% | [3] -21.4% | [4] -10.2% | [5] -31.1% | [6] 13%

C=CCOC(=O)Nc1ccc(S(=O)(=O)N2CCCCC2)cc1
inactive: [1] 9% | [2] 6.1% | [3] 2.95% | [4] -17.4% | [5] 17.6% | [6] -5.15%

Cc1ccc2c(c1)-c1c3c(nn1C)-c1ccccc1SC3O2 (stereo unspecified)
inactive: [1] -0.35% | [2] -7.75% | [3] -13.1% | [4] -3.6% | [5] -5.75% | [6] 9.15%

CCOC(=O)CC1(C)NC(=O)NC1=O (stereo unspecified)
inactive: [1] 4.35% | [2] 6.65% | [3] 8.45% | [4] -31.8% | [5] -4.4% | [6] 1%

Cc1ccc(S(=O)(=O)N/N=C/C(C)C)cc1
inactive: [1] 14.2% | [2] -15.6% | [3] 4.75% | [4] 17.8% | [5] -14.8% | [6] 24.2%

CC(NC(=O)c1cnc2ccccc2n1)C(=O)O (stereo unspecified)
inactive: [1] -19.4% | [2] -24.4% | [3] -29.8% | [4] -16.4% | [5] 4.05% | [6] -24.8%

CC(=O)CCC(=O)CCC(C)=O
inactive: [1] -0.05% | [2] 30.4% | [3] 6.05% | [4] -1.85% | [5] 29.1% | [6] -2.7%

CCC1Cc2ccccc2OC1=O (stereo unspecified)
inactive: [1] 10.9% | [2] -3.6% | [3] -1.95% | [4] -7.7% | [5] 7.9% | [6] 1.55%

CN(/N=C/c1cccc2cccnc12)c1ccccc1
inactive: [1] 8.9% | [2] 6.3% | [3] -0.45% | [4] 29.4% | [5] 14.6% | [6] 16.7%

COC(C)(C)C/C=C/C(C)=C/C=C/C(C)=C\C=C\C(C)=C\C=C\C=C(C)\C=C\C=C(C)\C=C\C=C(C)\C=C\CC(C)(C)OC
inactive: [1] -10.8% | [2] -1.65% | [3] -26.9% | [4] 2.25% | [5] -12.2% | [6] -12.1%

O=C(CC(CC(=O)Oc1c(Br)cc(Br)cc1C(=O)O)C(=O)Oc1c(Br)cc(Br)cc1C(=O)O)Oc1c(Br)cc(Br)cc1C(=O)O
inactive: [1] -17.4% | [2] -23.4% | [3] -10% | [4] 8.7% | [5] -24% | [6] -5.6%

O=S(=O)(CS(=O)(=O)N1CCCCC1)N1CCCCC1
inactive: [1] -3.8% | [2] -5.4% | [3] -3.4% | [4] -9.7% | [5] 6.7% | [6] 0.95%

CCOC(=O)/C(O)=C/c1cc(=O)n(C)c2ccccc12
inactive: [1] -6.6% | [2] 10.7% | [3] -5.8% | [4] -21.8% | [5] -9.9% | [6] -17.4%

CC(=O)N1CCc2ccccc2C1C1NCCc2ccccc21 (stereo unspecified)
inactive: [1] 14.4% | [2] 8.95% | [3] 13.1% | [4] -0.15% | [5] 1.05% | [6] 5.9%

CC(NC(=O)C(NC(=O)c1ccc[n+](Cc2ccccc2)c1)C(C)C)C(N)=O (stereo unspecified)
inactive: [1] 0.45% | [2] 8.05% | [3] -2.6% | [4] -6.2% | [5] -1.95% | [6] 23.4%

COC(CCl)OC
inactive: [1] 3.75% | [2] -18.6% | [3] 15.8% | [4] 10.3% | [5] -9.7% | [6] 2.6%

CSc1nc2cc(S(=O)(=O)N3CCCCC3)ccc2s1
inactive: [1] -34.5% | [2] -21.8% | [3] -25.5% | [4] -52.6% | [5] -89.3% | [6] -7%

C=C1c2cc3c(cc2CC12Cc1cc4c(cc1C2=O)CCC4)CCC3 (stereo unspecified)
inactive: [1] 20.2% | [2] 22% | [3] 11.3% | [4] 24.1% | [5] 46.8% | [6] 16%

— PubChem BioAssay (NCI)
